Screening data deposited in PubChem by several laboratories.
ABHD5-PLIN5 inh = ABHD5-PLIN5 protein interaction inhibition. Split G. princeps luciferase complementation, luminescence, 4 h. Q00G26+Q8WTS1. actives 0.78% (n = 360,000). inhibition, % at 4 µM. AID 602281;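 active = inhibition above the mean inhibition across every tested compound plus 3 SD, cut at about 22% in these data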
Granule exo inh = blocks lytic granule exocytosis | TALL-104 LAMP-1 surface exposure, flow cytometry; cells stimulated with thapsigargin and PMA | inhibition, % at 10 µM | actives 0.66% (n = 360,000);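 active = inhibition above about 55%, limit read from the data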
PRMT1 FP inh = PRMT1 (human) inhibition, primary screen; inhibition, % at 2.79 µM; recombinant PRMT1, activity-based probe fluorescence polarization; Q99873; actives 1.3% (n = 370,000);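 active = inhibition above about 21% made by adding two undisclosed values, limit read from the data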
Target sequence (Q99873 whole entry, looked up): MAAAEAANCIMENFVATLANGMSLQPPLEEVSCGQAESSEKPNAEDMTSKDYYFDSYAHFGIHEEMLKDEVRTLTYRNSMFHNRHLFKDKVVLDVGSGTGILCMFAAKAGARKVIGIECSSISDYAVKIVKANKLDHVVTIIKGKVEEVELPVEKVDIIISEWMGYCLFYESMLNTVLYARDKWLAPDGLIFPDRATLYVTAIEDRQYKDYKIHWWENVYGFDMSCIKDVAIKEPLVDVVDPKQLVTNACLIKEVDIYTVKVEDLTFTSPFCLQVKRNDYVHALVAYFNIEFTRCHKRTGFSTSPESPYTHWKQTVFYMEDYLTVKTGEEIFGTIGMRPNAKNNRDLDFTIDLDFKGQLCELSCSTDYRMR
TLR4 MyD88 comp = TLR4-MyD88 interaction inhibition in cells; O00206+Q99836; HeLa CL3-4 TLR4/MyD88 BLA complementation, FRET ratio; inhibition, % at 8.4 µM; actives 0.18% (n = 200,000); in the data active = inhibition above about 25%
NOD2 RIPK2 PPI = blocks binding of human NOD2 to RIPK2 | O43353 | CHO BLA complementation NOD2-RIPK2, CCF4 ratio | inhibition, % at 4.98 µM | actives 0.38% (n = 360,000) | AID 624267; in the data active = inhibition above about 21%
TLR9-MyD88 inh = blocks human TLR9 binding to MyD88; actives 0.21% (n = 340,000); CHO BLA complementation TLR9-MyD88, CCF4 FRET ratio; inhibition, % at 4.98 µM; Q9NR96+Q99836; AID 504734;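 active = inhibition above the mean over all tested compounds plus 3 SD, cut at about 21% in these data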
TLR4-MyD88 conf = confirmation of human TLR4-MyD88 binding inhibitors | shares compounds with TLR4 MyD88 comp | HeLa CL3-4 BLA complementation, CCF4 FRET ratio | inhibition, % at 8.4 µM | actives 50% (n = 350);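 active = mean inhibition across three repeat runs above about 25% carried over from the earlier screen, limit read from the data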
BLA inhibitor ct = inhibits beta-lactamase activity, counter-screen to TLR4-MyD88 binding inhibitors; shares compounds with TLR4 MyD88 comp; HeLa BLA reporter, CCF4 FRET ratio; inhibition, % at 8.4 µM; actives 63% (n = 350); AID 1237;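 active = mean inhibition over three repeats above about 26% taken from the earlier screen, limit read from the data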;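 also: HeLa cells stably expressing beta-lactamase reporter as counterscreen for TLR4-MyD88 inhibitors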
Each line names hits and unclear results; the compound was inactive in the other large screens (follow-up assays come after a bar, where shown). Shown are actives, neighbours in structure and some others; about 2.6% of the full set was active somewhere.

CC(C)(C)OC(=O)NCCCC[C@@H](C(=O)N1CCN(C(=O)OC(C)(C)C)CC1)n1cc(CCC(=O)O)nn1	none
Cc1c(NC(=O)CSc2nnc(-c3cccc(Cl)c3)o2)c(=O)n(-c2ccccc2)n1C	TLR4 MyD88 comp 28.6 | TLR4-MyD88 conf inactive | BLA inhibitor ct inactive
CCOC(=O)CC[C@H]1CC[C@]2(CCCN(S(=O)(=O)c3ccccc3)C2)O1	none (no result: ABHD5-PLIN5 inh, Granule exo inh, TLR4 MyD88 comp, NOD2 RIPK2 PPI, TLR9-MyD88 inh)
CCOc1ccc(NC(=O)/C(C#N)=C/c2ccc(N3CCCC3)c(C)c2)cc1	TLR4 MyD88 comp 26.5 | TLR4-MyD88 conf 28.2 | BLA inhibitor ct 65.0
COc1ccc(/C=N/Nc2cc(C)nc3ccccc23)cc1	Granule exo inh 60.3 (no result: TLR4 MyD88 comp)
CCOP(=O)(OCC)/C(=N/OC(=O)c1ccc(OC)cc1)C(N)=O	Granule exo inh 70.4 (no result: TLR4 MyD88 comp)
COc1ccc2nc(/C(C#N)=C\c3ccc(C(=O)O)cc3)[nH]c2c1	TLR4 MyD88 comp 27.4 | TLR4-MyD88 conf inactive | BLA inhibitor ct 27.2
COc1ccccc1C(=O)N/N=C(\C)CC(=O)Nc1ccccc1NC(C)=O	none (no result: TLR4 MyD88 comp)
Cc1ccc(NCC(=O)N=Nc2c(O)[nH]c3ccc([N+](=O)[O-])cc23)cc1	none (no result: ABHD5-PLIN5 inh, Granule exo inh, TLR4 MyD88 comp, NOD2 RIPK2 PPI, TLR9-MyD88 inh)
CCCCCCNC(=O)C(C#N)c1nc2ccccc2nc1N1CCCC1 (configuration not stated)	TLR4 MyD88 comp 37.7 | TLR4-MyD88 conf 28.8 | BLA inhibitor ct inactive
CCN(CC)c1ccc(/C=C(\C#N)c2nc(-c3cccs3)c(NC(C)=O)s2)cc1	TLR4 MyD88 comp 27.9 (no result: ABHD5-PLIN5 inh, Granule exo inh, PRMT1 FP inh, NOD2 RIPK2 PPI, TLR9-MyD88 inh) | TLR4-MyD88 conf 27.9 | BLA inhibitor ct 50.9
O=C(NCc1ccc2c(c1)OCO2)C1CC(=O)N(c2ccc(F)cc2)C1 (configuration not stated)	TLR4 MyD88 comp 25.2 | TLR4-MyD88 conf inactive | BLA inhibitor ct inactive
CN(Cc1ccccc1C#N)S(=O)(=O)c1cccs1	none (no result: TLR4 MyD88 comp)
COc1ccc(O)c(/C=N/c2sc(C)c(C)c2C#N)c1	PRMT1 FP inh 24
COC(=O)[C@]12C[C@H](CC(=O)N3CCSCC3)C(=O)N(Cc3ccc4c(c3)OCO4)C1=C[C@H](C(C)(C)C)O[C@@H]2C	none (no result: ABHD5-PLIN5 inh, Granule exo inh, TLR4 MyD88 comp, NOD2 RIPK2 PPI, TLR9-MyD88 inh)
COc1ccccc1COCC(O)CN1CCN(S(=O)(=O)c2cccc(F)c2)CC1 (configuration not stated)	none (no result: TLR4 MyD88 comp)
CCOc1ccc2c(ccc(/C=C/c3cc(C)c4cccnc4c3O)[n+]2C)c1	ABHD5-PLIN5 inh 25.6 (no result: PRMT1 FP inh, TLR4 MyD88 comp)
COc1ccc(CNC(=O)CSC(=S)N2CCCC2)cc1	none (no result: TLR4 MyD88 comp)
CCCOC(=O)c1ccc(S(N)(=O)=O)o1	TLR4 MyD88 comp 26.8 | TLR4-MyD88 conf inactive | BLA inhibitor ct inactive
Cc1ccc(S(=O)(=O)N[C@@H](C)C(=O)N2CCC(C(=O)N[C@@H](Cc3ccccc3)C(=O)O)CC2)cc1	none (no result: TLR4 MyD88 comp)
CC(C)C[C@@H]1NC(=O)[C@H]2C[C@]3(c4ccccc4)c4ccccc4N[C@H]3N2C1=O	none (no result: ABHD5-PLIN5 inh, Granule exo inh, TLR4 MyD88 comp, NOD2 RIPK2 PPI, TLR9-MyD88 inh)
CC1NC(=O)c2ccccc2-n2c1nc1cc(F)ccc1c2=O (configuration not stated)	none (no result: ABHD5-PLIN5 inh, Granule exo inh, TLR4 MyD88 comp, NOD2 RIPK2 PPI, TLR9-MyD88 inh)
CCOC(=O)C1=C(C)NC(=O)NC1c1ccc(-c2ccccc2F)o1 (configuration not stated)	none
COc1ccc(NC(=S)Nc2cc(C)[nH]n2)cc1Cl	none (no result: TLR4 MyD88 comp)
Nc1cc2nc3ccccc3oc-2cc1=O	PRMT1 FP inh 24.4 (no result: TLR4 MyD88 comp)
CCOc1cc(/C=C2\C(=O)N(CCc3ccc(OC)c(OC)c3)C(C)=C2C(=O)OC)ccc1O	PRMT1 FP inh 26
CCCC1CCC2(CCCN2CCOC(=S)Nc2ccccc2Cl)CC1 (configuration not stated)	none (no result: ABHD5-PLIN5 inh, Granule exo inh, TLR4 MyD88 comp, NOD2 RIPK2 PPI, TLR9-MyD88 inh)
O=C1c2cccc3c(N4CCCCC4)ccc(c23)C(=O)N1c1ccccn1	none
Clc1ccc(N=c2ssnc2Cl)nc1	Granule exo inh 87.1, PRMT1 FP inh 21.2
CC(c1nc2ccccc2[nH]1)n1c(-c2ccncc2)nc2ccccc21 (configuration not stated)	none (no result: TLR4 MyD88 comp, TLR9-MyD88 inh)
